{"source": "paper PMC11062922", "about": "(Nature Chemical Biology, 2023)", "parameters_in_all_cases": "species or system human, MV4-11 + K-562 + COLO205 + SK-N-BE2 + OVCAR-8", "key": {"[1]": {"system": "ADCK3", "conditions": "read-out: apparent Kd, n = 1"}, "[2]": {"system": "AKT3", "conditions": "read-out: apparent Kd, n = 1"}, "[3]": {"system": "BRAF", "conditions": "read-out: apparent Kd; compound concentrations:100 nM and 1000 nM (sheet 'Samples'); n = 1"}, "[4]": {"system": "NNT", "conditions": "read-out: apparent Kd; compound concentrations:100 nM and 1000 nM (sheet 'Samples'); n = 1"}, "[5]": {"system": "RIPK2", "conditions": "read-out: apparent Kd; compound concentrations:100 nM and 1000 nM (sheet 'Samples'); n = 1"}, "[6]": {"system": "STK26", "conditions": "read-out: apparent Kd; compound concentrations:100 nM and 1000 nM (sheet 'Samples'); n = 1"}, "[7]": {"system": "AKT2", "conditions": "read-out: apparent Kd, n = 1"}, "[8]": {"system": "CDK17", "conditions": "read-out: apparent Kd; compound concentrations:100 nM and 1000 nM (sheet 'Samples'); n = 1"}, "[9]": {"system": "CIT", "conditions": "read-out: apparent Kd; compound concentrations:100 nM and 1000 nM (sheet 'Samples'); n = 1"}, "[10]": {"system": "DCTPP1", "conditions": "read-out: apparent Kd; compound concentrations:100 nM and 1000 nM (sheet 'Samples'); n = 1"}, "[11]": {"system": "EPHA1", "conditions": "read-out: apparent Kd; compound concentrations:100 nM and 1000 nM (sheet 'Samples'); n = 1"}, "[12]": {"system": "EPHB6", "conditions": "read-out: apparent Kd; compound concentrations:100 nM and 1000 nM (sheet 'Samples'); n = 1"}, "[13]": {"system": "ERBB3", "conditions": "read-out: apparent Kd; compound concentrations:100 nM and 1000 nM (sheet 'Samples'); n = 1"}, "[14]": {"system": "ERN2", "conditions": "read-out: apparent Kd; compound concentrations:100 nM and 1000 nM (sheet 'Samples'); n = 1"}, "[15]": {"system": "IGF1R", "conditions": "read-out: apparent Kd; compound concentrations:100 nM and 1000 nM (sheet 'Samples'); n = 1"}, "[16]": {"system": "JAK2", "conditions": "read-out: apparent Kd; compound concentrations:100 nM and 1000 nM (sheet 'Samples'); n = 1"}, "[17]": {"system": "MELK", "conditions": "read-out: apparent Kd; compound concentrations:100 nM and 1000 nM (sheet 'Samples'); n = 1"}, "[18]": {"system": "PDGFRB", "conditions": "read-out: apparent Kd; compound concentrations:100 nM and 1000 nM (sheet 'Samples'); n = 1"}, "[19]": {"system": "PYGL", "conditions": "read-out: apparent Kd; compound concentrations:100 nM and 1000 nM (sheet 'Samples'); n = 1"}, "[20]": {"system": "RIOK2", "conditions": "read-out: apparent Kd, n = 1"}, "[21]": {"system": "TTN", "conditions": "read-out: apparent Kd; compound concentrations:100 nM and 1000 nM (sheet 'Samples'); n = 1"}, "[22]": {"system": "ATM", "conditions": "read-out: apparent Kd; compound concentrations: 100 nM and 1000 nM (sheet 'Samples'), CATDS: 0.655973384718888; n = 1"}, "[23]": {"system": "ADCK1", "conditions": "read-out: apparent Kd; compound concentrations: 100 nM and 1000 nM (sheet 'Samples'), CATDS: 7.5755485484616303E-2; n = 1"}, "[24]": {"system": "CLK1", "conditions": "read-out: apparent Kd; compound concentrations: 100 nM and 1000 nM (sheet 'Samples'), CATDS: 0.119172303588979; n = 1"}, "[25]": {"system": "CLK2", "conditions": "read-out: apparent Kd; compound concentrations: 100 nM and 1000 nM (sheet 'Samples'), CATDS: 0.34791334092069898; n = 1"}, "[26]": {"system": "CLK4", "conditions": "read-out: apparent Kd; compound concentrations: 100 nM and 1000 nM (sheet 'Samples'), CATDS: 0.107849742816713; n = 1"}, "[27]": {"system": "T1, DJA1", "T1 construct": "gene DNAJA1", "conditions": "read-out: apparent Kd; compound concentrations: 100 nM and 1000 nM (sheet 'Samples'), CATDS: 8.1274220944096601E-2; n = 1"}, "[28]": {"system": "MAPK14", "conditions": "read-out: apparent Kd; compound concentrations: 100 nM and 1000 nM (sheet 'Samples'), CATDS: 9.4734585023085197E-2; n = 1"}, "[29]": {"system": "NQO2", "conditions": "read-out: apparent Kd; compound concentrations: 100 nM and 1000 nM (sheet 'Samples'), CATDS: 8.1973384609640695E-2; n = 1"}, "[30]": {"system": "PIP4K2C", "conditions": "read-out: apparent Kd; compound concentrations: 100 nM and 1000 nM (sheet 'Samples'), CATDS: 7.6274821078241906E-2; n = 1"}, "[31]": {"system": "STK16", "conditions": "read-out: apparent Kd; compound concentrations: 100 nM and 1000 nM (sheet 'Samples'), CATDS: 8.9736368471695804E-2; n = 1"}, "[32]": {"system": "TESK2", "conditions": "read-out: apparent Kd; compound concentrations: 100 nM and 1000 nM (sheet 'Samples'), CATDS: 7.0727879355670806E-2; n = 1"}, "[33]": {"system": "TGFBR2", "conditions": "read-out: apparent Kd; compound concentrations: 100 nM and 1000 nM (sheet 'Samples'), CATDS: 7.2410579705908001E-2; n = 1"}, "[34]": {"system": "ADRBK1", "conditions": "read-out: apparent Kd, compound concentrations: 100 nM and 1000 nM (sheet 'Samples'), n = 1"}, "[35]": {"system": "AKT1", "conditions": "read-out: apparent Kd; compound concentrations: 100 nM and 1000 nM (sheet 'Samples'), CATDS: 0.124475037217828; n = 1"}, "[36]": {"system": "CDK6", "conditions": "read-out: apparent Kd; compound concentrations: 100 nM and 1000 nM (sheet 'Samples'), CATDS: 0.119736809743275; n = 1"}, "[37]": {"system": "ILK", "conditions": "read-out: apparent Kd; compound concentrations: 100 nM and 1000 nM (sheet 'Samples'), CATDS: 0.12734816485016201; n = 1"}, "[38]": {"system": "MAP2K2", "conditions": "read-out: apparent Kd; compound concentrations: 100 nM and 1000 nM (sheet 'Samples'), CATDS: 0.12469214085712101; n = 1"}, "[39]": {"system": "CLK3", "conditions": "read-out: apparent Kd; compound concentrations: 100 nM and 1000 nM (sheet 'Samples'), CATDS: 0.62903265036008305; n = 1"}, "[40]": {"conditions": "compound concentrations:100 nM and 1000 nM (sheet 'Samples')"}}, "note": "Read-outs that look alike come from different tables or passages of the source."}
{"compound": "CN(C)CCOc1ccc(-c2nc(-c3ccc4c(c3)CC/C4=N/O)c(-c3ccncc3)[nH]2)cc1", "note": "[SB-590885_KCGS]", "values": [{"measurement": "potency estimated from few doses", "setting": "[1]; [40]", "value": 1.15, "unit": "µM"}, {"measurement": "potency estimated from few doses", "setting": "[2]; [40]", "value": 1.9, "unit": "µM"}, {"measurement": "potency estimated from few doses", "setting": "[3]", "value": 0.0886, "unit": "µM"}, {"measurement": "potency estimated from few doses", "setting": "[4]", "value": 1.68, "unit": "µM"}, {"measurement": "potency estimated from few doses", "setting": "[5]", "value": 0.679, "unit": "µM"}, {"measurement": "potency estimated from few doses", "setting": "[6]", "value": 2.21, "unit": "µM"}]}
{"compound": "CNc1nc(-c2ccc3c(N)n[nH]c3c2)cc(N2C[C@@H](C(=O)NC3CCCCC3)CC[C@H]2C)n1", "note": "[GSK2334470]", "values": [{"measurement": "potency estimated from few doses", "setting": "[1]; [40]", "value": 1.18, "unit": "µM"}, {"measurement": "potency estimated from few doses", "setting": "[7]; [40]", "value": 1.57, "unit": "µM"}, {"measurement": "potency estimated from few doses", "setting": "[8]", "value": 2.13, "unit": "µM"}, {"measurement": "potency estimated from few doses", "setting": "[9]", "value": 1.43, "unit": "µM"}, {"measurement": "potency estimated from few doses", "setting": "[10]", "value": 1.89, "unit": "µM"}, {"measurement": "potency estimated from few doses", "setting": "[11]", "value": 0.845, "unit": "µM"}, {"measurement": "potency estimated from few doses", "setting": "[12]", "value": 1.84, "unit": "µM"}, {"measurement": "potency estimated from few doses", "setting": "[13]", "value": 1.36, "unit": "µM"}, {"measurement": "potency estimated from few doses", "setting": "[14]", "value": 1.44, "unit": "µM"}, {"measurement": "potency estimated from few doses", "setting": "[15]", "value": 2.36, "unit": "µM"}, {"measurement": "potency estimated from few doses", "setting": "[16]", "value": 0.47, "unit": "µM"}, {"measurement": "potency estimated from few doses", "setting": "[17]", "value": 1.64, "unit": "µM"}, {"measurement": "potency estimated from few doses", "setting": "[18]", "value": 1.95, "unit": "µM"}, {"measurement": "potency estimated from few doses", "setting": "[19]", "value": 2.02, "unit": "µM"}, {"measurement": "potency estimated from few doses", "setting": "[20]; [40]", "value": 2.11, "unit": "µM"}, {"measurement": "potency estimated from few doses", "setting": "[21]", "value": 0.945, "unit": "µM"}]}
{"compound": "COc1ccc(CNC(=O)c2ccc(-c3cc(-c4nnc(C)o4)ccc3C)cc2)cc1", "note": "[GW701032X]", "values": [{"measurement": "potency estimated from few doses", "setting": "[1]; compound concentrations: 100 nM and 1000 nM (sheet 'Samples'), CATDS: 0.40395097893739401", "value": 0.731, "unit": "µM"}, {"measurement": "potency estimated from few doses", "setting": "[22]", "value": 0.26, "unit": "µM"}]}
{"compound": "CCOc1ccc2c(-c3ccnc(Nc4cc(OC)cc(C(F)(F)F)c4)n3)cnn2n1", "note": "[GW807982X_KCGS]", "values": [{"measurement": "potency estimated from few doses", "setting": "[23]", "value": 1.8, "unit": "µM"}, {"measurement": "potency estimated from few doses", "setting": "[24]", "value": 0.672, "unit": "µM"}, {"measurement": "potency estimated from few doses", "setting": "[25]", "value": 0.132, "unit": "µM"}, {"measurement": "potency estimated from few doses", "setting": "[26]", "value": 0.811, "unit": "µM"}, {"measurement": "potency estimated from few doses", "setting": "[27]", "value": 1.5, "unit": "µM"}, {"measurement": "potency estimated from few doses", "setting": "[28]", "value": 1.05, "unit": "µM"}, {"measurement": "potency estimated from few doses", "setting": "[29]", "value": 1.47, "unit": "µM"}, {"measurement": "potency estimated from few doses", "setting": "[30]", "value": 1.76, "unit": "µM"}, {"measurement": "potency estimated from few doses", "setting": "[31]", "value": 1.19, "unit": "µM"}, {"measurement": "potency estimated from few doses", "setting": "[32]", "value": 2.18, "unit": "µM"}, {"measurement": "potency estimated from few doses", "setting": "[33]", "value": 2.04, "unit": "µM"}]}
{"compound": "Cl.Nc1n[nH]c2cc(-c3ccccn3)ccc12", "note": "[GSK2189892A]", "values": [{"measurement": "potency estimated from few doses", "setting": "[34]; CATDS: 0.135716479442168", "value": 1.47, "unit": "µM"}, {"measurement": "potency estimated from few doses", "setting": "[35]", "value": 1.73, "unit": "µM"}, {"measurement": "potency estimated from few doses", "setting": "[7]; compound concentrations: 100 nM and 1000 nM (sheet 'Samples'), CATDS: 0.124185471208428", "value": 1.74, "unit": "µM"}, {"measurement": "potency estimated from few doses", "setting": "[2]; compound concentrations: 100 nM and 1000 nM (sheet 'Samples'), CATDS: 0.12570475509553999", "value": 1.7, "unit": "µM"}, {"measurement": "potency estimated from few doses", "setting": "[36]", "value": 1.88, "unit": "µM"}, {"measurement": "potency estimated from few doses", "setting": "[37]", "value": 1.66, "unit": "µM"}, {"measurement": "potency estimated from few doses", "setting": "[38]", "value": 1.73, "unit": "µM"}, {"measurement": "potency estimated from few doses", "setting": "[20]; compound concentrations: 100 nM and 1000 nM (sheet 'Samples'), CATDS: 0.119525040636944", "value": 1.88, "unit": "µM"}]}
{"compound": "COc1ccc2cc(-c3nc(-c4ccccc4C(C)C)[nH]c3-c3ccncc3)ccc2c1", "note": "[SB-660566]", "values": [{"measurement": "potency estimated from few doses", "setting": "[34]; CATDS: 0.41489344635778702", "value": 2.07, "unit": "µM"}, {"measurement": "potency estimated from few doses", "setting": "[39]", "value": 0.865, "unit": "µM"}]}
